# Records with an inconclusive call do not appear. A call without a number means that no potency is given here. Activity calls are given as the source filed them. The call rests on the fitted dose curve; in most records, active means well fitted cell-killing curve with a large enough effect in the repeat runs; inconclusive means weak or mixed curves, or effect the other way; inactive means flat fitted curve, though single readings scatter.
# Experiment: qHTS assay to identify small molecule that activate the aryl hydrocarbon receptor (AhR) signaling pathway - cell viability counter screen (AID 743086);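 further: HepG2 liver cells carrying the AhR DRE luciferase reporter; nearly all actives have a fitted effect of over 45% in size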
# Conditions: HepG2-AhR-luc viability, CellTiter-Fluor, 24 h; series mostly up to 70.3 µM
# Text: U.S. Tox21 Program National Center for Advancing Translational Sciences [NCATS] NIH Chemical Genomics Center [NCGC] U.S. Environmental Protection Agency [EPA] National Institutes of Environmental Health Sciences [NIEHS] National Toxicology Program [NTP] U.S. Food and Drug Administration [FDA] Tox21 Assay overview: The Aryl hydrocarbon Receptor (AhR), a member of the family of basic helix-loop-helix transcription factors, is crucial to adaptive responses to environmental changes. AhR mediates cellular responses to environmental pollutants such as aromatic hydrocarbons through induction of phase I and II enzymes but also interacts with other nuclear receptor signaling pathways A cell based HepG2-AhR-luc assay (HG2L7.5c1 cell line, developed by Dr. Michael S. Denison, University of California at Davis) was used to assess the activation of AhR. HepG2 (human hepatocellular carcinoma) cells were stably transfected with an Ah receptor-responsive firefly luciferase reporter gene plasmid containing 20 dioxin responsive elements and luciferase reporter gene. Increased luciferase activity can be used to identify the compounds that induce AhR activation. The cytotoxicity of the compounds screened against the HepG2-AhR-luc cell line was tested in parallel by measuring the cell viability using CellTiter-Fluor assay in the same wells.
# Tox21 Assay Protocol Summary: 4000 cells in 5 uL/well were dispensed into white wall/solid bottom 1536-well plates using a Multidrop Combi (Thermo Fisher Scientific Inc., Waltham, MA) dispenser. After the assay plates were incubated at 37C for 5 h, 23 nL of compound or DMSO vehicle was transferred to the assay plates by a pintool station (Kalypsys, San Diego, CA). The plates were incubated at 37C for 24 hr. For cell viability measurement, 1 ul/well of CellTiter-Fluor reagent (Promega, Madison, WI) was added into the assay plates using a Flying Reagent Dispenser (FRD) (Aurora Discovery, CA),and then the assay plates were incubated at 37C for 30 min. The fluorescence intensity in the plates was measured using a ViewLux plate reader (PerkinElmer, Shelton, CT), followed by the addition of 4 uL of ONE-Glo Luciferase Assay reagent (Promega) using an FRD (Aurora Discovery). After the assay plates were incubated at room temperature for 30 min, luminescence intensity was measured using a ViewLux plate reader (Perkin Elmer).
row,Structure (SMILES),Potency
1,O=C1c2ccccc2C(=O)c2cc(O)ccc21,inactive
2,Nc1c2c(nc3c1CCC3)CCCC2,inactive
3,c1ccc(Cc2ccccc2)cc1,inactive
4,CC1(C)OC[C@@H](COC(=O)CCc2ccc(OC[C@@H](O)CNCCNC(=O)N3CCOCC3)cc2)O1,inactive
5,CCOC(=O)C1=NOC(c2ccccc2)(c2ccccc2)C1,inactive
6,C=C[Si](OC(C)=O)(OC(C)=O)OC(C)=O,inactive
7,CCC(=O)OCc1ccccc1,inactive
8,CCCCCC(C)N (stereo not given),inactive
9,C=CC(=O)OCCCl,inactive
10,CC(C)COC(=O)c1ccc(N)cc1,inactive
11,CCCCN1C=CN(C)C1,inactive
12,COc1cc(C(=O)NCc2ccc(OCCN(C)C)cc2)cc(OC)c1OC,inactive
13,CC(CO)(CO)[N+](=O)[O-],inactive
14,CCCOC(=O)CC,inactive
15,NC(=O)N[C@@H](CCC(=O)O)C(=O)O,inactive
16,COc1cccc(OC)c1C(=O)N[C@@H]1C(=O)N2[C@@H]1SC(C)(C)[C@@H]2C(=O)O,inactive
17,CCN[C@H]1C[C@H](C)S(=O)(=O)c2sc(S(N)(=O)=O)cc21,inactive
18,O=C(CO)[C@@H](O)[C@H](O)[C@@H](O)CO,inactive
19,CN(C)[C@@H]1C(=O)C(C(=O)NCN2CCCC2)=C(O)[C@@]2(O)C(=O)C3=C(O)c4c(O)cccc4[C@@](C)(O)C3C[C@@H]12 (stereo not given in full),inactive
20,CCNS(=O)(=O)c1ccc(C)cc1,inactive

row,Structure (SMILES),Potency
1,CCCC(C)C(=O)OCC (stereo not given),inactive
2,CN(C)CCCN(C)CCCN(C)C,inactive
3,C=C(C)C(=O)OCC1CCCO1 (stereo not given),inactive
4,CN(C)C(=O)Oc1cccc([N+](C)(C)C)c1,inactive
5,NCCCC[C@H](N[C@@H](CCc1ccccc1)C(=O)O)C(=O)N1CCC[C@H]1C(=O)O,inactive
6,COc1cc(-c2ccc(=O)[nH]n2)ccc1OC(F)F,inactive
7,CCCCOC(=O)CCC(C)=O,inactive
8,CCOC(=O)CCC(=O)OCC,inactive
9,CC1=NN(c2cccc(S(=O)(=O)O)c2)C(=O)C1,inactive
10,CC(=O)N1C[C@H](O)C[C@H]1C(=O)O,inactive
11,C1CCC2(CCCCO2)OC1,inactive
12,CCC(C)(CCCC(C)C)OC(C)=O (stereo not given),inactive
13,C[N+](C)(CCOc1ccccc1)Cc1cccs1,inactive
14,Nc1ccn([C@@H]2O[C@H](CO)[C@@H](O)C2(F)F)c(=O)n1,inactive
15,CC1=C(C/C=C(\C)CCC[C@H](C)CCC[C@H](C)CCCC(C)C)C(=O)c2ccccc2C1=O,inactive
16,C=COC(=O)C(C)(CC)CCC(C)C (stereo not given),inactive
17,CC(CC=O)CC(C)(C)C (stereo not given),inactive
18,N[C@H](C(=O)O)[C@@H](O)c1ccc(O)c(O)c1,inactive
19,CC(C)(CCC(=O)O)C(=O)O,inactive
20,Clc1cc(Cl)cc(Cl)c1,inactive

# Source: PubChem BioAssay (Tox21)
